Screening data (PubChem)
The entries come from a sample that favours hits as a whole.
14-3-3 PPI: alters human 14-3-3 gamma binding to Raf peptide; inhibition, % at 40 µM; hit rate 0.19% among 160,000; P61981; FP, 14-3-3gamma / TMR-pS259-Raf peptide binding; AID 422; in the data active means inhibition above about 30%;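 further: 0% = protein plus tracer without compound and 100% = blank with tracer alone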
Target sequence (P61981 whole entry, looked up): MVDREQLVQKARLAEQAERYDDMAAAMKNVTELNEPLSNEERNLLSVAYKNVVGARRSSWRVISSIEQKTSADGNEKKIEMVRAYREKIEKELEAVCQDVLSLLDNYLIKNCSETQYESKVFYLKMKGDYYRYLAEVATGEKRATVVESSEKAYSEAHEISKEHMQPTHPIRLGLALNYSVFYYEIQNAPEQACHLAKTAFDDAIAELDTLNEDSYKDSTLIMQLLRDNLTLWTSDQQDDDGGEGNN
* marks the source's active call; other numbers are inactive results; + = active, no number.

SMILES | 14-3-3 PPI
CC1CCN(CCCNC(=O)Cn2nc(-c3ccccc3)ccc2=O)CC1 | -4
O=[N+]([O-])c1ccc(N2CCCC2)c(S(=O)(=O)N2CCOCC2)c1 | -5
CCOc1ccc(N=Cc2c(O)c(C(=O)Nc3ccccc3)cc3ccccc23)cc1 | 71*
O=C(Nc1ccc2nn(-c3ccccc3)nc2c1)c1oc(=O)c2ccccc2c1-c1ccccc1 | -3
CCCSc1nnc2c(n1)OC(c1cc(OC)c(O)c(OC)c1)Nc1ccccc1-2 (configuration not stated) | -9
O=C(Oc1cccc(C(=S)N2CCOCC2)c1)c1ccccc1Cl | 0
COc1ccc(Nc2ccc3c4c(ncnc24)-c2ccccc2C3=O)cc1 | -72
COc1cc(NS(=O)(=O)c2ccc(C)cc2)c2ncccc2c1 | -8
O=C(CCS(=O)(=O)c1cc(Br)cc2c1N(C(=O)C1CC1)CC2)Nc1cccnc1 | 24
Clc1ccc(-c2nc(N3CCCCCC3)c3ccccc3n2)cc1 | 3
O=C(c1ccc(C(F)(F)F)cc1)N1CCOCC1 | 11
CCOC(=O)c1cc(CC)sc1NC(=O)CCN1CCCCC1 | -4
COc1ccc(C(=O)Nc2nc3c(s2)CCCC3)c(OC)c1 | -1
CSc1nnc2c(n1)OC(c1ccc(OCC(=O)O)cc1)Nc1ccccc1-2 (configuration not stated) | -3
COc1ccc(C=Nc2ccccc2)cc1 | -12
CCc1ccc(NS(=O)(=O)c2ccc3[nH]cc(C(=O)NCc4ccccn4)c(=O)c3c2)cc1 | 172*
CCc1ccc(NS(=O)(=O)c2ccc3[nH]cc(C(=O)NCc4ccc(C)cc4)c(=O)c3c2)cc1 | -15
CCc1ccc(Nc2cc(C(=O)O)c3ccccc3n2)cc1 | -3
CC(=O)N1CCc2cc(S(=O)(=O)CCC(=O)N3CCN(Cc4ccccc4)CC3)ccc21 | -11
CNc1ccc(OC)c2c1C(=O)c1ccccc1C2=O | -171
CNc1ccc2nc3ccccc3[n+](CCO)c2c1 | 67*
O=C(COc1ccc(Br)cc1)Nc1cccnc1 | -11
O=C1c2ccccc2-c2c(NC3CCCCC3)c(=O)[nH]c3cccc1c23 | +
COc1ccc(C2C(=O)N(C3CCCCCC3)CC(=O)N2Cc2ccccc2OC)cc1 (configuration not stated) | 10
CCS(=O)(=O)N1CCN(c2ccc([N+](=O)[O-])c(NC3C4CC5CC(C4)CC3C5)c2)CC1 (configuration not stated) | 2
Nc1c(C(=O)c2ccccc2)sc2nc(-c3ccccc3)cc(C(F)(F)F)c12 | 60*
Oc1ccc2ccccc2c1/C=N/n1cnnc1 | -8
Cn1ccnc1SCC(=O)c1ccc(Cl)cc1 | 8
